Assay results taken from PubChem BioAssay (EPA / NIEHS).
Several values for one entry are separate records, joined by “and”; a condition that tells them apart may be missing. Equal entries are not always repeated. Inconclusive results are not listed. Activity calls are given as the source filed them. Rule for the calls: active = hit-call score of the fitted dose curve at least 0.9, where 1 is the maximum; inconclusive = response in the unintended direction; inactive = score below 0.9.

Legend:
[1] = target: Luciferin 4-monooxygenase (Photinus pyralis) (UniProt P08659); assay: CCTE_Simmons_QuantiLum_inhib_2: CCTE's Firefly Luciferase Inhibition Assay, Simmons Lab (AID 2283767);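 for AC50: potency for inhibitors that lower luciferase luminescence relative to DMSO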
Sequence of Luciferin 4-monooxygenase (Photinus pyralis) (P08659 whole entry, looked up): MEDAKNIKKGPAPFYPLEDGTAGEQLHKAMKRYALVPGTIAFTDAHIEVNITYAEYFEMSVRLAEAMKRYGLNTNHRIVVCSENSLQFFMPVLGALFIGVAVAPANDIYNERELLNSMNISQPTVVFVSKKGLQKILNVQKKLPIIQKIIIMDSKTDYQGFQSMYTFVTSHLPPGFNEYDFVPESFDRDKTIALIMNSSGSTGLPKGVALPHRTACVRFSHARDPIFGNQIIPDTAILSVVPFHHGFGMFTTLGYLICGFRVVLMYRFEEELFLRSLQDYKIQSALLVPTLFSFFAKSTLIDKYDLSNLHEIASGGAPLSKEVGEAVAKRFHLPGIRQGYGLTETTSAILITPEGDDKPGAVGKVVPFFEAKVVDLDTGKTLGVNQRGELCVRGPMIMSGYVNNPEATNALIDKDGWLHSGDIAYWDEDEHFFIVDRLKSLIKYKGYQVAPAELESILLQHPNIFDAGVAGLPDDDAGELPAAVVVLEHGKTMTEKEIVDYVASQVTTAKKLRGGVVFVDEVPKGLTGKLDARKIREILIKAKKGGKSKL
Procedure, shortened: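 First, 5 ng purified luciferase in phosphate buffer with BSA is dispensed per well. Next, test chemicals (5 nM to 87.5 uM final, 0.5% DMSO) are added and incubated 30 min at 37C in darkness. Finally, luciferin reagent is injected and luminescence read kinetically.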

[2] = ACEA_AR_antagonist_AUC_viability: ACEA Biosciences xCELLigence Real-Time Cell Analysis on Androgen Receptor Antagonism for Viability (AID 2283776);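 note: 22Rv1 human prostate cancer cells growing on impedance electrode plates; area under impedance growth curve at 80 h after dosing as viability; hits lower the growth signal relative to DMSO meaning cytotoxicity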
Procedure, shortened: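 Impedance read-out (RT-CES): area under growth curve at 80 h post-dose, loss of signal scored vs DMSO baseline. 22Rv1 cells; 8-pt 1:4 series, top 100 uM final, ≤0.5% DMSO; biological duplicate.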

[3] = ACEA_ER_AUC_viability: ACEA Biosciences xCELLigence Real-Time Cell Analysis on Estrogen Receptor Agonism for Viability (AID 2283782);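 note: hit means loss of impedance signal meaning reduced cell growth or viability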
Procedure, shortened: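 Viability endpoint: reduced impedance area under the curve relative to DMSO, recorded by real-time electrode sensing over ~80 h of continuous exposure. Duplicate plates of T47D in hormone-depleted medium; eight concentrations, 1:4 dilutions, 100 uM maximum.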

[4] = ArunA_Migration_hNP: ArunA Biomedical's Oris Neuroprogenitor (hNP) Cell Migration Assay (AID 2283754)
Procedure, shortened: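 Readout is calcein-AM fluorescence (ex494/em517) of cells migrating into the detection zone, relative to DMSO. hNP1 cells (H9-derived) grown on Matrigel behind stoppers 16 h, then stoppers pulled and chemical applied 72 h; cytochalasin D as control.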

[5] = ArunA_Migration_hNC: ArunA Biomedical's Oris Neural Crest (hNC) Cell Migration Assay (AID 2283755)
Procedure, shortened: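 Calcein-AM fluorescence (ex494 nm/em 517 nm) in the stopper-defined detection zone quantifies migration of hNC cells after 72 h chemical exposure; 60,000 cells/well plated on Matrigel with LIF and bFGF, 16 h pre-incubation. DMSO baseline.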

[6] = ArunA_NOG_NucleusCount: ArunA Biomedical's Neurite Outgrowth (NOG) Assay for Nucleus Count (AID 2283756)
Procedure, shortened: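 Viable neuron count, from Hoechst nuclei passing size and intensity gates, imaged at 20x on differentiated H9-derived human neurons. Exposure lasted 48 h from seeding; activity was scored relative to DMSO.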

[7] = ACEA_AR_agonist_AUC_viability: ACEA Biosciences xCELLigence Real-Time Cell Analysis on Androgen Receptor Agonism for Viability (AID 2283775);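 for AC50: viability read 80 hours after compound addition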
Procedure, shortened: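 22Rv1 cells; impedance growth kinetics; 8-pt 1:4 dilutions from 100 uM top final, ≤0.5% DMSO; n = 2; 80 h read; AUC viability, loss-of-signal vs DMSO.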

AR (gene 367) [8] = target: AR (gene 367) (UniProt P10275); assay: ACEA_AR_agonist_80hr: ACEA Biosciences xCELLigence Real-Time Cell Analysis on Androgen Receptor Agonism for Proliferation (AID 2283783);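 note: hits increase impedance growth signal above DMSO baseline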
Sequence of AR (gene 367) (P10275 whole entry, looked up): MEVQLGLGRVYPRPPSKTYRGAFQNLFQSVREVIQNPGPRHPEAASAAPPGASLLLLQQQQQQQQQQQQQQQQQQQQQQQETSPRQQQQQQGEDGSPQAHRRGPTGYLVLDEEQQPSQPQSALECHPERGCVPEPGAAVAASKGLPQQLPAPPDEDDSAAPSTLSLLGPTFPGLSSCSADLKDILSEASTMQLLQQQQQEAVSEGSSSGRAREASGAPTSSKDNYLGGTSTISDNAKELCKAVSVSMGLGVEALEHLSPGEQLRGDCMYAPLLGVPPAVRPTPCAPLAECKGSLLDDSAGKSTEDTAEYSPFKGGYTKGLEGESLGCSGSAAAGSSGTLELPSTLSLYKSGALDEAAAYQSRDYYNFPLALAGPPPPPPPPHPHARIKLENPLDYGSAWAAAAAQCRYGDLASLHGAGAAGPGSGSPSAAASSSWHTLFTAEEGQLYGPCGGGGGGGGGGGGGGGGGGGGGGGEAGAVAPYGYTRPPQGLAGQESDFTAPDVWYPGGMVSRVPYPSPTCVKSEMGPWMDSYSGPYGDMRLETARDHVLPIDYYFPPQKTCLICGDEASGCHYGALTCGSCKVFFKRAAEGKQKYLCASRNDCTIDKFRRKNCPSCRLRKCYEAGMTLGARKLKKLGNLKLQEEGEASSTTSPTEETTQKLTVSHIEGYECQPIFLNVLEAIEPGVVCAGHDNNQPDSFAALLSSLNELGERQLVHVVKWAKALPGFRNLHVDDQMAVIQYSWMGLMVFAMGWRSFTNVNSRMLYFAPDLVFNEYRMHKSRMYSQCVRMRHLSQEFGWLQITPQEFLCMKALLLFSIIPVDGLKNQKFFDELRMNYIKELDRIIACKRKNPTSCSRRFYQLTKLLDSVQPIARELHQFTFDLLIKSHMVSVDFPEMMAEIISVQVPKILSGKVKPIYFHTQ
Procedure, shortened: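 Eight concentrations, 1:4 serial dilution from a 100 uM final top, in biological duplicate. Impedance-based real-time growth of 22Rv1 cells after overnight baseline, recorded hourly and read at 80 hours. Controls: testosterone, MG132, assay media.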

[9] = STM_H9_NormalizedViability: Cytotoxicity Assessment at 120 hours in the Stemina devTOX quickPredict H9 human embryonic stem cell (hESC)-based Assay (AID 2283784)
Procedure, shortened: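 Viability of the cell layer was taken from live-cell protease cleavage of a fluorogenic substrate after compound exposure of undifferentiated H9 stem cells, with replenishment each 24h. Fluorescence was normalized to vehicle (0.1% DMSO).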

AR (gene 367) [10] = target: AR (gene 367) (UniProt P10275); assay: ACEA_AR_antagonist_80hr: ACEA Biosciences xCELLigence Real-Time Cell Analysis on Androgen Receptor Antagonism for Proliferation (AID 2283787);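 note: 22Rv1 human prostate cancer cells with growth followed by electrical impedance; hits lower the impedance growth signal relative to DMSO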
Procedure, shortened: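 Impedance-based real-time growth of 22Rv1 prostate cells, read 80 h after dosing. Eight concentrations, 1:4 series, top 100 uM final (0.5% DMSO), n = 2; signal decrease scored against DMSO.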

[11] = ArunA_NOG_NeuriteLength: ArunA Biomedical's Neurite Outgrowth (NOG) Assay for Neurite Length (AID 2283757)
Procedure, shortened: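 Total neurite length per neuron, from traced βIII-tubulin-labelled processes longer than 10 um on viable Hoechst-gated cells, was scored as decrease from DMSO. Cells were hESC (H9)-derived neurons given 48 h chemical exposure immediately after seeding.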

[12] = ArunA_NOG_NeuritesPerNeuron: ArunA Biomedical's Neurite Outgrowth (NOG) Assay for Neurites Per Neuron (AID 2283758)
Procedure, shortened: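 Differentiated human H9-derived neurons exposed to chemicals for 48 h from seeding, then stained with Hoechst and βIII-tubulin/DyLight 488. Automated imaging counted neurites (processes >10 um) per valid neuron; loss of signal versus DMSO scored.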

[13] = ArunA_NOG_BranchPointsPerNeurite: ArunA Biomedical's Neurite Outgrowth (NOG) Assay for Branch Points Per Neurite (AID 2283759)
Procedure, shortened: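 Automated image analysis traced neurites (processes >10 um) from valid cell bodies after Hoechst and βIII-tubulin staining. hNN cells from H9 embryonic stem cells, 48 h exposure. Fitted bidirectionally against DMSO.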

[14] = target: zebrafish Estrogen Receptor (ESR1), esr1 (gene 259252) (UniProt P57717); assay: ATG_zfER1_XSP1: Attagene TRANS-FACTORIAL Multi-Species (XSP1) HepG2 Assay for zebrafish Estrogen Receptor (ESR1) (AID 2283772)
Sequence of zebrafish Estrogen Receptor (ESR1), esr1 (gene 259252) (P57717 whole entry, looked up, the tested form may be a part): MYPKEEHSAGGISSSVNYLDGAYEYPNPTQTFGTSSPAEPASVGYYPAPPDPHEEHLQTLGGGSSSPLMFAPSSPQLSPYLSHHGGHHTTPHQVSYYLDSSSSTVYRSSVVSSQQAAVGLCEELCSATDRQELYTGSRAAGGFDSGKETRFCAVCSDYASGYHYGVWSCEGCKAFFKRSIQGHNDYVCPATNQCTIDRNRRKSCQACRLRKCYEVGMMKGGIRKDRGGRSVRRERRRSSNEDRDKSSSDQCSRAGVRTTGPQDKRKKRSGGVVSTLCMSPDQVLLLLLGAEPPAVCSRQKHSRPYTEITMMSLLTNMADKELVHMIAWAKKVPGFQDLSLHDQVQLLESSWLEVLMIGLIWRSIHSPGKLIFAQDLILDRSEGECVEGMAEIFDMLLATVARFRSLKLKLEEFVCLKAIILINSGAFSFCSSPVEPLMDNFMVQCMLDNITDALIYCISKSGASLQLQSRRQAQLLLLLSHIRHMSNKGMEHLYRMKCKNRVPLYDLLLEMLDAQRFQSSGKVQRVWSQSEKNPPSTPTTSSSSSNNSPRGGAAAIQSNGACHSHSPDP
Procedure, shortened: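 Transfect HepG2 with GAL4-UAS multi-reporter constructs; treat 24 h (medium carries 3 nM 6-alpha-fluorotestosterone); extract RNA, reverse-transcribe, PCR-amplify, FAM-label, digest with HpaI; resolve by capillary electrophoresis and compare against DMSO baseline.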

[15] = system: zebrafish Estrogen Receptor (ESR2B), gene 317733; assay: ATG_zfER2b_XSP1: Attagene TRANS-FACTORIAL Multi-Species (XSP1) HepG2 Assay for zebrafish Estrogen Receptor (ESR2B) (AID 2283773)
Procedure, shortened: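 Medium contained 3 nM 6-alpha-fluorotestosterone. Reporter mRNA induction by exogenous zebrafish ER2b-Gal4 chimera was read 24 h post-dose in transiently transfected HepG2 cells, using RT-PCR, fluorescent labelling, HpaI digestion and capillary electrophoresis.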

[16] = system: frog Estrogen Receptor (ESR2), gene 100174814; assay: ATG_frER2_XSP1: Attagene TRANS-FACTORIAL Multi-Species (XSP1) HepG2 Assay for frog Estrogen Receptor (ESR2) (AID 2283774)
Procedure, shortened: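 Reporter mRNA from a multiplexed TRANS system, measured by RT-PCR with fluorescent labelling and capillary electrophoresis, 24 hours after chemical exposure. Human HepG2 liver cells carried exogenous frog ER-Gal4 chimera; medium included 3 nM 6-alpha-fluorotestosterone; increases versus DMSO analysed.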

[17] = system: frog Estrogen Receptor (ESR1), gene 398734; assay: ATG_frER1_XSP1: Attagene TRANS-FACTORIAL Multi-Species (XSP1) HepG2 Assay for frog Estrogen Receptor (ESR1) (AID 2283777)
Procedure, shortened: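 HepG2 cells transiently transfected with GAL4-UAS reporter units and frog ER–Gal4 chimera were dosed for 24 h with 3 nM 6-alpha-fluorotestosterone present. Reporter mRNA was measured by RT-PCR and capillary electrophoresis; gain of signal fitted versus DMSO.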

[18] = target: chicken Estrogen Receptor (ESR1), ESR1 (gene 396099) (UniProt P06212); assay: ATG_chERa_XSP1: Attagene TRANS-FACTORIAL Multi-Species (XSP1) HepG2 Assay for chicken Estrogen Receptor (ESR1) (AID 2283779)
Sequence of chicken Estrogen Receptor (ESR1), ESR1 (gene 396099) (P06212 whole entry, looked up, the tested form may be a part): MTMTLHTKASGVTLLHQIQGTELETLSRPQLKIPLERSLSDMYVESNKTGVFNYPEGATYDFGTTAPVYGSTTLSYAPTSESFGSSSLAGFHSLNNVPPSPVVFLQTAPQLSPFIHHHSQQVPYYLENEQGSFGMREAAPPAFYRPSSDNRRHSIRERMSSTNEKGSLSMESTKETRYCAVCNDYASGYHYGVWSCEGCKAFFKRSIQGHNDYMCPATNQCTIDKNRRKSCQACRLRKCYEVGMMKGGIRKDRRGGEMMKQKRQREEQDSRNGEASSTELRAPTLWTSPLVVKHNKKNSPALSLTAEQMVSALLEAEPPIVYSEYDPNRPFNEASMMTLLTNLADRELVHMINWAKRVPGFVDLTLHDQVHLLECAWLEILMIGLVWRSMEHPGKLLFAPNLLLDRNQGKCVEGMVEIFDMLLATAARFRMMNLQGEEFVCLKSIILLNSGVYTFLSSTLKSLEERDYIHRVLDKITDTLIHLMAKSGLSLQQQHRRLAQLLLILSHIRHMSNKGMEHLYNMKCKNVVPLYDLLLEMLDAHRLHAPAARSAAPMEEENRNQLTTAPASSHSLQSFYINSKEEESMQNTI
Procedure, shortened: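 Trans-activation of an exogenous chicken ERα–Gal4 chimera read as reporter transcript (RT-PCR, fluorescent labeling, capillary electrophoresis) after 24 h compound exposure of transfected HepG2; medium held 3 nM 6-alpha-fluorotestosterone. Positive-direction fit against DMSO.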

[19] = system: turtle Estrogen Receptor (ESR1), gene 101933533; assay: ATG_trERa_XSP1: Attagene TRANS-FACTORIAL Multi-Species (XSP1) HepG2 Assay for turtle Estrogen Receptor (ESR1) (AID 2283781)
Procedure, shortened: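 Transactivation measured 24 h post-dose as reporter mRNA (RT-PCR, fluorescent capillary electrophoresis) from an NR-Gal4 turtle ER construct in HepG2. Medium included 3 nM 6-alpha-fluorotestosterone; increase over DMSO fitted.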

[20] = system: zebrafish Androgen Receptor (AR), gene 100005148; assay: ATG_zfAR_XSP1: Attagene TRANS-FACTORIAL Multi-Species (XSP1) HepG2 Assay for zebrafish Androgen Receptor (AR) (AID 2283771)
Procedure, shortened: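 Gain-of-signal versus DMSO was measured as reporter transcripts quantified by RT-PCR, fluorescent labelling and capillary electrophoresis after 24 h chemical exposure. The cells were HepG2 expressing a chimeric zebrafish AR-GAL4, co-stimulated with 3 nM 6-alpha-fluorotestosterone.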

Measured: AC50

S=c1[nH]c2ccccc2s1
inactive: [1] | [2]
active: [3] 91.9 µM

O=C1OC(c2ccc(O)cc2)(c2ccc(O)cc2)c2ccccc21
active: [4] 26.9 µM | [5] 15.9 µM | [7] 21.1 µM | [2] 19.8 µM | [3] 92 µM | AR (gene 367) [10] 20.6 µM
inactive: [6] | [1] | AR (gene 367) [8] | [9]

COC(=O)[C@H]1[C@H]2C[C@@H]3c4[nH]c5cc(OC)ccc5c4CCN3C[C@H]2C[C@@H](OC(=O)c2cc(OC)c(OC)c(OC)c2)[C@@H]1OC
inactive: [4] | [6] | [11] | [12] | [13] | [1] | [9]
active: [5] 50 µM | [7] 42.2 µM | [2] 33 µM | [3] 60.5 µM

CCCCOC(=O)CCCCC(=O)OCCCC
inactive: [7] | [2]

Cc1cc(Cc2ccc(N)c(C)c2)ccc1N
inactive: [1] | [2] | [9]

CC(=O)O[C@]1(C(C)=O)CC[C@H]2[C@@H]3C=C(Cl)C4=CC(=O)[C@@H]5C[C@@H]5[C@]4(C)[C@H]3CC[C@@]21C
active: [14] 35.6 µM | [15] 13.1 µM | [16] 18 µM | [7] 87.1 µM | [2] 0.0607 µM | [17] 4.61 µM | [18] 5.26 µM | [19] 3.25 µM

Oc1ccccc1O
inactive: [1]
active: [7] 18 µM | [2] 28.9 µM | [3] 90.5 µM

CCN(CC)CCOc1ccc(C(=C(Cl)c2ccccc2)c2ccccc2)cc1
inactive: [20] | [14] | [15] | [16]
active: [7] 13.1 µM | [2] 12.4 µM | [3] 6.6 µM and 7.32 µM and 11.2 µM | [9] 8.7 µM

CC(C)(O)c1ccc(CNC(=O)c2cccnc2Oc2ccc(F)cc2)cc1
inactive: [7] | [2]

Cc1ccc(C(C)(C)C)c(O)c1
active: [3] 75.6 µM
inactive: [1] | [7] | [2]

Cc1cc(SC2=C(O)C[C@@](CCc3ccc(N)cc3)(C(C)C)OC2=O)c(C(C)(C)C)cc1CO
active: [7] 50 µM | [2] 61.8 µM | AR (gene 367) [10] 68.9 µM
inactive: [1] | [3]

Cc1ccc(-c2cc(C(F)(F)F)nn2-c2ccc(S(N)(=O)=O)cc2)cc1
active: [4] 81.9 µM | [5] 78.7 µM | [6] 7.13 µM | [11] 12.9 µM | [12] 13.9 µM | [7] 17.7 µM | [2] 15.9 µM | [3] 90.7 µM | AR (gene 367) [10] 12.7 µM

NC=O
inactive: [7] | [2]

Cc1c(C)c2c(c(C)c1O)CCC(C)(COc1ccc(CC3SC(=O)NC3=O)cc1)O2 (centres undefined)
active: [2] 50 µM | [3] 82.9 µM | AR (gene 367) [10] 55.8 µM
inactive: [1]

CCCC(=O)O
inactive: [7] | [2]

Oc1ccc(O)cc1
inactive: [1]
active: [2] 50 µM | [3] 11.3 µM

C/C=C/C=C/C(=O)O
inactive: [1] | [2] | [3]

O=Cc1ccccc1C=O
inactive: [3]
active: [1] 53.8 µM | [7] 79.2 µM | [2] 78.7 µM | AR (gene 367) [10] 83 µM

C/C=C/c1ccc(OC)cc1
inactive: [1] | [2] | [3]

CCCCCCCCCCCCCCOS(=O)(=O)O
inactive: [1]
active: [2] 42.3 µM | [3] 74.5 µM
